PubChem BioAssay (NCI)
Compounds without any hit were thinned out: in the full panel of roughly 83,000, 20% have a hit.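 How to read the values: 0–100, growth inhibition (40 = 60% inhibited); 0, no net growth; -100 to 0, cell death (-40 = 40% of starting cells died; -100 = all dead).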 The source made the active and inactive calls. How the source made its calls: active means growth percent below 10; inactive means the rest.

How the values were obtained:
Assay in all cases: NCI-60 one-dose screen, 48 h (100 = growth as untreated, 0 = no growth, -100 = all killed)
Settings in all cases: 10 µM unless noted
NCI-H23 lung = system: NCI-H23 lung
NCI-H226 lung = system: NCI-H226 lung
NCI-H322M lung = system: NCI-H322M lung
NCI-H460 lung = system: NCI-H460 lung
HOP-92 NSCLC = system: HOP-92 NSCLC
NCI-H522 lung = system: NCI-H522 lung
A549/ATCC NSCLC = system: A549/ATCC NSCLC
786-0 renal = system: 786-0 renal
COLO 205 colon = system: COLO 205 colon
DU-145 prostate = system: DU-145 prostate
K-562 leukemia = system: K-562 leukemia
MALME-3M melanoma = system: MALME-3M melanoma
MDA-MB-231 breast = system: MDA-MB-231 breast
RXF 393 renal = system: RXF 393 renal
SF-268 CNS = system: SF-268 CNS
SF-295 CNS = system: SF-295 CNS
SF-539 CNS = system: SF-539 CNS
UACC-257 melanoma = system: UACC-257 melanoma
M14 melanoma = system: M14 melanoma

Measured: growth

C=CCn1cc(-c2nc3ccccc3s2)c2cc(-c3ccc4c5c(cccc35)C(=O)N(N)C4=O)ccc21
inactive: NCI-H23 lung 88.2% | NCI-H226 lung 89.8% | NCI-H322M lung 96.9% | NCI-H460 lung 98.9% | HOP-92 NSCLC 93.7% | NCI-H522 lung 84.9% | A549/ATCC NSCLC 105% | 786-0 renal 99.3% | COLO 205 colon 109% | DU-145 prostate 110% | K-562 leukemia 107% | MALME-3M melanoma 101% | MDA-MB-231 breast 83.1% | RXF 393 renal 106% | SF-268 CNS 89.5% | SF-295 CNS 99.1% | SF-539 CNS 101% | UACC-257 melanoma 104% | M14 melanoma 94.5%

Cc1ccccc1NC(=O)c1sc2nc(C)c(C(=O)/C=C/c3ccccc3)cc2c1N
active: NCI-H460 lung 0.299% | 786-0 renal -16.9% | MDA-MB-231 breast 3.85% | RXF 393 renal -26.7% | SF-539 CNS -34.4% | M14 melanoma 4.85%
inactive: NCI-H23 lung 43.3% | NCI-H226 lung 26.2% | NCI-H322M lung 55.5% | HOP-92 NSCLC 37% | NCI-H522 lung 17.9% | A549/ATCC NSCLC 14.3% | COLO 205 colon 64.1% | DU-145 prostate 10.5% | K-562 leukemia 13% | MALME-3M melanoma 59.7% | SF-268 CNS 11.8% | SF-295 CNS 14% | UACC-257 melanoma 68.5%

Oc1c(Cl)cc(Cl)cc1/C=N/Nc1nnc(N/N=C/c2cc(Cl)cc(Cl)c2O)c2ccccc12
active: NCI-H23 lung -20.6% | NCI-H226 lung -37.5% | NCI-H460 lung 0.0293% | 786-0 renal -22.2% | K-562 leukemia 9.41% | RXF 393 renal -16.3% | SF-268 CNS 6.61% | SF-295 CNS -1.51% | SF-539 CNS -17.7% | M14 melanoma 5.83%
inactive: NCI-H322M lung 21% | HOP-92 NSCLC 13.9% | NCI-H522 lung 14.1% | A549/ATCC NSCLC 22.8% | DU-145 prostate 21.8% | MALME-3M melanoma 10.4% | MDA-MB-231 breast 21.3% | UACC-257 melanoma 38.5%

COc1ccccc1NC(=O)Cn1cc(CN2CCN(c3ccnc4cc(Cl)ccc34)CC2)nn1
inactive: NCI-H23 lung 89.2% | NCI-H226 lung 84.7% | NCI-H322M lung 95.1% | NCI-H460 lung 96.3% | NCI-H522 lung 86.8% | A549/ATCC NSCLC 91% | 786-0 renal 99% | COLO 205 colon 101% | DU-145 prostate 106% | K-562 leukemia 83.8% | MALME-3M melanoma 106% | MDA-MB-231 breast 82.3% | RXF 393 renal 85.8% | SF-268 CNS 84% | SF-295 CNS 100% | SF-539 CNS 99.3% | UACC-257 melanoma 106% | M14 melanoma 106%

COc1ccc(-c2nn(-c3ccccc3)cc2/C=C2/SC(=S)N(C)C2=O)cc1
active: 786-0 renal 1.33%
inactive: NCI-H23 lung 94.5% | NCI-H226 lung 55.1% | NCI-H322M lung 60.8% | NCI-H460 lung 11.2% | HOP-92 NSCLC 74.7% | NCI-H522 lung 91.2% | A549/ATCC NSCLC 36.8% | COLO 205 colon 64.4% | DU-145 prostate 90.7% | K-562 leukemia 56.9% | MALME-3M melanoma 88.4% | MDA-MB-231 breast 63% | RXF 393 renal 96.5% | SF-268 CNS 99.2% | SF-295 CNS 51.4% | SF-539 CNS 70.3% | UACC-257 melanoma 29.4% | M14 melanoma 97.3%

O=C1N(Cc2ccccc2Cl)c2ccccc2C12NN=C(c1cccc(Cl)c1)S2 (stereo not given)
inactive: NCI-H522 lung 16.7% | COLO 205 colon 66.8% | K-562 leukemia 10.1% | SF-268 CNS 26.2% | UACC-257 melanoma 18.9%
active: NCI-H23 lung -18.7% | NCI-H226 lung -58.4% | NCI-H322M lung -12.7% | NCI-H460 lung -50.7% | HOP-92 NSCLC -68.3% | A549/ATCC NSCLC -63.7% | 786-0 renal -67.7% | DU-145 prostate -46.2% | MALME-3M melanoma -23.6% | MDA-MB-231 breast -4.77% | RXF 393 renal -73% | SF-295 CNS -44.9% | SF-539 CNS 6.32% | M14 melanoma 4.67%

COC(=O)c1c2c(c(C)[n+]([O-])c1C)C(=O)C(NCc1ccc(Cl)cc1)=CC2=O
inactive: NCI-H23 lung 59% | NCI-H226 lung 92.6% | NCI-H322M lung 64.3% | NCI-H460 lung 51.8% | HOP-92 NSCLC 107% | NCI-H522 lung 42% | A549/ATCC NSCLC 66.9% | 786-0 renal 74% | DU-145 prostate 86.6% | K-562 leukemia 28.7% | MDA-MB-231 breast 48.7% | RXF 393 renal 86.6% | SF-268 CNS 76.8% | SF-295 CNS 87.6% | SF-539 CNS 85.3% | UACC-257 melanoma 17.8% | M14 melanoma 39.6%
active: COLO 205 colon 9.79% | MALME-3M melanoma -75.4%

CC(C)OC(=O)c1ccc2[nH]c(O)c(C(=Nc3ccc(N(C)C(=O)CN4CCN(C)CC4)cc3)c3ccccc3)c2c1
active: NCI-H23 lung -59.9% | NCI-H322M lung -6.59% | NCI-H460 lung -57.9% | HOP-92 NSCLC 1.36% | NCI-H522 lung -60.6% | A549/ATCC NSCLC -46.7% | 786-0 renal -92.4% | COLO 205 colon -59.4% | DU-145 prostate -23% | K-562 leukemia -15.2% | MALME-3M melanoma -85% | MDA-MB-231 breast -71.4% | RXF 393 renal -96.8% | SF-268 CNS -32.7% | SF-295 CNS -26.9% | SF-539 CNS -95.6% | UACC-257 melanoma -64.9% | M14 melanoma -85.1%
inactive: NCI-H226 lung 20.1%
